Experimental data as given in the supplement of paper PMC8728848.
This is one part of a sample in which the strongest signals are shown more often than they occur.

Tests used:
Assay in all cases: glycan array binding signal (z-score within array); higher = stronger binding
Conditions in all cases: glycan notation: IUPAC condensed, linker removed
Fuc(a1-2)Gal(b1-3)GlcNAc = biological target: Fuc(a1-2)Gal(b1-3)GlcNAc
In short: (§1)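 The binding signal is a Z-score computed within each array. Data were drawn from 3228 arrays in the Consortium for Functional Glycomics database, restricted to those with a known protein sequence. Scores were averaged over arrays of the same protein sequence at different concentrations or buffers, and over linkers, and negative values can be taken as non-binding.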

[1] = biological target: Fuc(a1-2)Gal(b1-3)GlcNAc(b1-3)Gal(b1-4)Glc
In short: as §1

[2] = biological target: Fuc(a1-2)Gal(b1-3)GlcNAc(b1-3)[Gal(b1-4)GlcNAc(b1-6)]Gal(b1-4)Glc
In short: as §1

[3] = biological target: Fuc(a1-2)Gal(b1-3)[Fuc(a1-4)]GlcNAc(b1-2)Man(a1-3)[Fuc(a1-2)Gal(b1-3)[Fuc(a1-4)]GlcNAc(b1-2)Man(a1-6)]Man(b1-4)GlcNAc(b1-4)[Fuc(a1-6)]GlcNAc(b1-4)[Fuc(a1-6)]GlcNAc
In short: as §1

[4] = biological target: Fuc(a1-2)Gal(b1-3)[Fuc(a1-4)]GlcNAc(b1-3)[Fuc(a1-3)[Gal(b1-4)]GlcNAc(b1-6)]Gal(b1-4)Glc
In short: as §1

Fuc(a1-2)Gal(b1-4)Glc6S = biological target: Fuc(a1-2)Gal(b1-4)Glc6S
In short: as §1

[5] = biological target: Fuc(a1-2)[Gal(a1-3)]Gal(b1-4)GlcNAc
In short: as §1

[6] = biological target: Fuc(a1-2)[Gal(a1-3)]Gal(b1-4)[Fuc(a1-3)]GlcNAc
In short: as §1

[7] = biological target: Fuc(a1-2)[GalNAc(a1-3)]Gal(b1-3)GlcNAc(b1-6)GalNAc
In short: as §1

[8] = biological target: Fuc(a1-2)[GalNAc(a1-3)]Gal(b1-4)GlcNAc(b1-2)Man(a1-3)[Fuc(a1-2)[GalNAc(a1-3)]Gal(b1-4)GlcNAc(b1-2)Man(a1-6)]Man(b1-4)GlcNAc(b1-4)[Fuc(a1-6)]GlcNAc
In short: as §1

[9] = biological target: Fuc(a1-2)[GalNAc(a1-3)]Gal(b1-4)GlcNAc(b1-3)Gal(b1-4)GlcNAc
In short: as §1

[10] = biological target: Fuc(a1-3)[Gal3S(b1-4)]GlcNAc6S
In short: as §1

[11] = biological target: Gal(a1-3)Gal(b1-3)[Fuc(a1-4)]GlcNAc(b1-2)Man(a1-3)[Gal(a1-3)Gal(b1-3)[Fuc(a1-4)]GlcNAc(b1-2)Man(a1-6)]Man(b1-4)GlcNAc(b1-4)GlcNAc
In short: as §1

Gal(b1-3)GlcNAc(b1-2)Man = biological target: Gal(b1-3)GlcNAc(b1-2)Man
In short: as §1

[12] = biological target: Gal(b1-3)GlcNAc(b1-2)Man(a1-3)[GlcNAc(b1-4)][Gal(b1-3)GlcNAc(b1-2)Man(a1-6)]Man(b1-4)GlcNAc(b1-4)GlcNAc
In short: as §1

[13] = biological target: Gal(b1-3)GlcNAc(b1-3)Gal(b1-4)GlcNAc(b1-2)Man(a1-3)[Gal(b1-3)GlcNAc(b1-3)Gal(b1-4)GlcNAc(b1-2)Man(a1-6)]Man(b1-4)GlcNAc(b1-4)GlcNAc
In short: as §1

[14] = biological target: Gal(b1-3)GlcNAc(b1-3)Gal(b1-4)GlcNAc(b1-2)[Gal(b1-3)GlcNAc(b1-3)Gal(b1-4)GlcNAc(b1-6)]Man(a1-6)[Gal(b1-3)GlcNAc(b1-3)Gal(b1-4)GlcNAc(b1-2)Man(a1-3)]Man(b1-4)GlcNAc(b1-4)[Fuc(a1-6)]GlcNAc
In short: as §1

[15] = biological target: Gal(b1-3)GlcNAc(b1-3)Gal(b1-4)GlcNAc(b1-3)Gal(b1-4)GlcNAc(b1-2)[Gal(b1-3)GlcNAc(b1-3)Gal(b1-4)GlcNAc(b1-3)Gal(b1-4)GlcNAc(b1-6)]Man(a1-6)[Gal(b1-3)GlcNAc(b1-3)Gal(b1-4)GlcNAc(b1-3)Gal(b1-4)GlcNAc(b1-2)Man(a1-3)]Man(b1-4)GlcNAc(b1-4)[Fuc(a1-6)]GlcNAc
In short: as §1

[16] = biological target: Gal(b1-3)GlcNAc(b1-3)Gal(b1-4)[Fuc(a1-3)]GlcNAc(b1-6)[Gal(b1-3)GlcNAc(b1-3)]Gal(b1-4)Glc
In short: as §1

[17] = biological target: Gal(b1-4)GlcNAc(b1-2)Man(a1-3)[GlcNAc(b1-4)][Gal(b1-4)GlcNAc(b1-2)Man(a1-6)]Man(b1-4)GlcNAc(b1-4)GlcNAc
In short: as §1

[18] = biological target: Gal(b1-4)GlcNAc(b1-3)Gal(b1-4)GlcNAc(b1-3)Gal(b1-4)GlcNAc(b1-2)Man(a1-3)[Gal(b1-4)GlcNAc(b1-3)Gal(b1-4)GlcNAc(b1-3)Gal(b1-4)GlcNAc(b1-2)Man(a1-6)]Man(b1-4)GlcNAc(b1-4)[Fuc(a1-6)]GlcNAc
In short: as §1

[19] = biological target: Gal(b1-4)GlcNAc(b1-3)Gal(b1-4)GlcNAc(b1-3)Gal(b1-4)GlcNAc(b1-2)[Gal(b1-4)GlcNAc(b1-3)Gal(b1-4)GlcNAc(b1-3)Gal(b1-4)GlcNAc(b1-6)]Man(a1-6)[Gal(b1-4)GlcNAc(b1-3)Gal(b1-4)GlcNAc(b1-3)Gal(b1-4)GlcNAc(b1-2)Man(a1-3)]Man(b1-4)GlcNAc(b1-4)[Fuc(a1-6)]GlcNAc
In short: as §1

[20] = biological target: Gal(b1-4)GlcNAc(b1-3)Gal(b1-4)GlcNAc(b1-3)Gal(b1-4)GlcNAc(b1-3)Gal(b1-4)GlcNAc(b1-3)Gal(b1-4)GlcNAc(b1-2)Man(a1-3)[Gal(b1-4)GlcNAc(b1-3)Gal(b1-4)GlcNAc(b1-3)Gal(b1-4)GlcNAc(b1-3)Gal(b1-4)GlcNAc(b1-3)Gal(b1-4)GlcNAc(b1-2)Man(a1-6)]Man(b1-4)GlcNAc(b1-4)[Fuc(a1-6)]GlcNAc
In short: as §1

[21] = biological target: Gal(b1-4)GlcNAc(b1-3)Gal(b1-4)GlcNAc(b1-3)GalNAc
In short: as §1

Gal(b1-6)Gal = biological target: Gal(b1-6)Gal
In short: as §1

[22] = biological target: Gal3S(b1-3)[Fuc(a1-4)]GlcNAc
In short: as §1

Gal6S(b1-3)GlcNAc = biological target: Gal6S(b1-3)GlcNAc
In short: as §1

Gal6S(b1-4)Glc6S = biological target: Gal6S(b1-4)Glc6S
In short: as §1

GalNAc3S(b1-4)GlcNAc3S = biological target: GalNAc3S(b1-4)GlcNAc3S
In short: as §1

[23] = biological target: GlcNAc(a1-3)Gal(b1-4)GlcNAc
In short: as §1

[24] = biological target: GlcNAc(a1-4)Gal(b1-4)GalNAc
In short: as §1

[25] = biological target: GlcNAc(a1-4)Gal(b1-4)GlcNAc(b1-3)Gal(b1-4)GlcNAc
In short: as §1

[26] = biological target: GlcNAc(b1-3)Gal(b1-4)GlcNAc(b1-3)[GlcNAc(b1-3)Gal(b1-4)GlcNAc(b1-3)]GalNAc
In short: as §1

[27] = biological target: GlcNAc(b1-4)GlcNAc(b1-4)GlcNAc(b1-4)GlcNAc(b1-4)GlcNAc
In short: as §1

Kdn(a2-6)Gal(b1-4)GlcNAc = biological target: Kdn(a2-6)Gal(b1-4)GlcNAc
In short: as §1

[28] = biological target: Man(a1-2)Man(a1-3)[Man(a1-2)Man(a1-6)]Man(a1-6)[Man(a1-2)Man(a1-2)Man(a1-3)]Man
In short: as §1

[29] = biological target: Neu5Ac(a2-3)Gal(b1-3)[GlcNAc(b1-6)]GalNAc
In short: as §1

[30] = biological target: Neu5Ac(a2-3)Gal(b1-3)[Neu5Ac(a2-6)]GlcNAc(b1-3)[Fuc(a1-3)[Gal(b1-4)]GlcNAc(b1-6)]Gal(b1-4)Glc
In short: as §1

[31] = biological target: Neu5Ac(a2-3)Gal(b1-4)GlcNAc
In short: as §1

[32] = biological target: Neu5Ac(a2-3)Gal(b1-4)GlcNAc(b1-6)[Neu5Ac(a2-3)Gal(b1-3)]GalNAc
In short: as §1

[33] = biological target: Neu5Ac(a2-3)Gal(b1-4)[Fuc(a1-3)]GlcNAc(b1-6)[Gal(b1-3)]GalNAc
In short: as §1

[34] = biological target: Neu5Ac(a2-6)Gal(b1-4)GlcNAc
In short: as §1

[35] = biological target: Neu5Ac(a2-6)Gal(b1-4)GlcNAc(b1-2)Man(a1-3)[Man(a1-6)]Man(b1-4)GlcNAc(b1-4)GlcNAc
In short: as §1

[36] = biological target: Neu5Ac(a2-6)Gal(b1-4)GlcNAc(b1-3)Gal(b1-4)[Fuc(a1-3)]GlcNAc(b1-3)Gal(b1-4)[Fuc(a1-3)]GlcNAc
In short: as §1

[37] = biological target: Neu5Ac(a2-6)Gal(b1-4)GlcNAc6S
In short: as §1

[38] = biological target: Neu5Ac(a2-6)GlcNAc(b1-4)GlcNAc(b1-4)GlcNAc
In short: as §1

[39] = biological target: Neu5Ac(a2-8)Neu5Ac(a2-8)Neu5Ac
In short: as §1

B1: CpGal16 (Clavelina picta) (protein)
chain: MAKMITNYVGKRIECIMVATDMMSTVFSLASATGDLPFYINFRQRENSIVMNTRVHGKWQYEKSQSSGGMNFYEPFRLVVEVRPSVFKVTVSTMGEEDGITFNLQYSQITIKPDEIVAMHLGYCNLRSELLVTDL
**Q.** What does the source list for B1?
**A.** glycan array binding signal (z-score) (Fuc(a1-2)Gal(b1-3)GlcNAc): 2.93; glycan array binding signal (z-score) [1]: 3.11; glycan array binding signal (z-score) [2]: 2.79; glycan array binding signal (z-score) [3]: -0.402; glycan array binding signal (z-score) [4]: -0.394; glycan array binding signal (z-score) (Fuc(a1-2)Gal(b1-4)Glc6S): 3.43; glycan array binding signal (z-score) [5]: -0.113; glycan array binding signal (z-score) [6]: -0.434; glycan array binding signal (z-score) [7]: 3.13; glycan array binding signal (z-score) [8]: 0.044; glycan array binding signal (z-score) [9]: 2.86; glycan array binding signal (z-score) [10]: -0.265; glycan array binding signal (z-score) [11]: -0.202; glycan array binding signal (z-score) (Gal(b1-3)GlcNAc(b1-2)Man): 0.015; glycan array binding signal (z-score) [12]: 2.87; glycan array binding signal (z-score) [13]: 3.83; glycan array binding signal (z-score) [14]: 3.99; glycan array binding signal (z-score) [15]: 4.48; glycan array binding signal (z-score) [16]: 3.33; glycan array binding signal (z-score) [17]: -0.358; glycan array binding signal (z-score) [18]: 0.953; glycan array binding signal (z-score) [19]: 1.44; glycan array binding signal (z-score) [20]: 1.28; glycan array binding signal (z-score) [21]: -0.168; glycan array binding signal (z-score) (Gal(b1-6)Gal): -0.407; glycan array binding signal (z-score) [22]: -0.266; glycan array binding signal (z-score) (Gal6S(b1-3)GlcNAc): -0.282; glycan array binding signal (z-score) (Gal6S(b1-4)Glc6S): -0.12; glycan array binding signal (z-score) (GalNAc3S(b1-4)GlcNAc3S): 0.397; glycan array binding signal (z-score) [23]: -0.249; glycan array binding signal (z-score) [24]: -0.312; glycan array binding signal (z-score) [25]: -0.32; glycan array binding signal (z-score) [26]: -0.168; glycan array binding signal (z-score) [27]: -0.348; glycan array binding signal (z-score) (Kdn(a2-6)Gal(b1-4)GlcNAc): -0.352; glycan array binding signal (z-score) [28]: -0.232; glycan array binding signal (z-score) [29]: -0.388; glycan array binding signal (z-score) [30]: -0.357; glycan array binding signal (z-score) [31]: -0.378; glycan array binding signal (z-score) [32]: -0.324; glycan array binding signal (z-score) [33]: 0.134; glycan array binding signal (z-score) [34]: -0.456; glycan array binding signal (z-score) [35]: -0.395; glycan array binding signal (z-score) [36]: -0.419; glycan array binding signal (z-score) [37]: -0.303; glycan array binding signal (z-score) [38]: -0.261; glycan array binding signal (z-score) [39]: -0.39
